Experimental findings from PubChem BioAssay (NCI) are described below.

Some test systems named below: SK-MEL-2 melanoma; EKVX NSCLC; SN12C renal; UO-31 renal; TK-10 renal; ACHN renal; CAKI-1 renal; A498 renal; CCRF-CEM leukemia; MOLT-4 leukemia.
Common to all, as to assay: NCI-60 one-dose screen, 48 h (100 = growth as untreated, 0 = no growth, -100 = all killed)
Holding throughout (settings): 10 µM unless noted

This is part of a sample that, as a whole, favours compounds with a hit. Of some 83,000 tested, about 20% had one in any assay.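 Compound tested at a single concentration for 48 hours in 96-well plates; a percent growth value below 10 was scored as active.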 Values without a mark were called inactive. Active and inactive are the calls of the source.

For `N#CC(I)CS(=O)(=O)c1ccccc1` (stereo not given), the growth was 91.6% with SK-MEL-2 melanoma; 103% in the assay on EKVX NSCLC; 93.4% with SN12C renal; 77.2% with UO-31 renal; 89.7% in the assay on TK-10 renal; 36.7% in the assay on ACHN renal. The growth was 55.4% in the assay on CAKI-1 renal, 121% in the assay with A498 renal, 3.27% (active) in the assay with CCRF-CEM leukemia and 88.9% in the assay on MOLT-4 leukemia.
For the molecule `O=C1c2ccccc2Cc2cccc(Cl)c21`, the growth was 87.5% in the assay with SK-MEL-2 melanoma; 104% in the assay with EKVX NSCLC; 97.3% with SN12C renal; 82.9% in the assay with UO-31 renal; 89.6% in the assay with TK-10 renal; 98.9% in the assay with ACHN renal. In addition, the growth in the assay on CAKI-1 renal was 99.1%; with A498 renal it was 64.3%; in the assay on CCRF-CEM leukemia it was 98.8%; in the assay with MOLT-4 leukemia it was 39.6%.
As to `O=C1C=CC(O)=CC1=P(c1ccccc1)(c1ccccc1)c1ccccc1`, the growth in the assay with SK-MEL-2 melanoma is 82.6%; in the assay with EKVX NSCLC it was 93.8%; in the assay with SN12C renal, 89.4%; in the assay on UO-31 renal it was 71.8%; in the assay with TK-10 renal it was 96.3%; with ACHN renal, 99.2%. Also, the growth with CAKI-1 renal is 86.2%; in the assay with A498 renal, 58.6%; in the assay on CCRF-CEM leukemia it was 86.9%; in the assay on MOLT-4 leukemia, 101%.
Turning to `C(=N\Nc1ccc2ccccc2n1)/c1ccccn1`, the growth with SK-MEL-2 melanoma was 39.5%; in the assay on EKVX NSCLC it was 20.7%; in the assay on SN12C renal, 17.7%; with UO-31 renal it was -29.8% (active); in the assay on TK-10 renal, 48%; in the assay on ACHN renal it was 7.28% (active). The growth with CAKI-1 renal was 2.92% (active); with A498 renal, 26.7%; in the assay with CCRF-CEM leukemia it was 16.9%; in the assay with MOLT-4 leukemia, 6.6% (active).
On to `O=C(O)c1cc2c(s1)C(=O)c1sccc1C2=O`, for which the growth in the assay on SK-MEL-2 melanoma is 15.5%; in the assay on EKVX NSCLC, 101%; with SN12C renal, -46.9% (active); in the assay with UO-31 renal, -43.1% (active); in the assay on TK-10 renal, 115%; in the assay on ACHN renal, 80.1%. Also, the growth was 107% with CAKI-1 renal, 103% with A498 renal, 42.5% in the assay on CCRF-CEM leukemia and 72.3% in the assay on MOLT-4 leukemia.
Regarding `CN(C)c1ccc(/C=C/c2ccnc3ccccc23)cc1`, the growth in the assay with SK-MEL-2 melanoma was -5.02% (active); in the assay on EKVX NSCLC, 22.4%; with SN12C renal it was 36.2%; in the assay on UO-31 renal it was 50.2%; with TK-10 renal, 59.5%; with ACHN renal, 47.4%. In addition, the growth was 45.7% in the assay with CAKI-1 renal, 62% in the assay with A498 renal, 51.1% with CCRF-CEM leukemia and 33.1% in the assay on MOLT-4 leukemia.
With `Nc1ccc(-c2ccc(N)c(S(=O)(=O)O)c2)cc1S(=O)(=O)O`, the growth is 127% in the assay on SK-MEL-2 melanoma; 119% with EKVX NSCLC; 102% with SN12C renal; 94.5% in the assay with UO-31 renal; 122% with TK-10 renal; 105% with ACHN renal. For the same molecule, the growth in the assay on CAKI-1 renal was 123%; with A498 renal, 141%; with CCRF-CEM leukemia, 127%; with MOLT-4 leukemia, 131%.
With `CC(C)=C1C=C2CC[C@@H]3[C@](C)(CCC[C@@]3(C)C(=O)O)[C@H]2CC1`, the growth is 109% with SK-MEL-2 melanoma; 93.4% in the assay with EKVX NSCLC; 106% in the assay on SN12C renal; 88.9% in the assay on UO-31 renal; 93.2% with TK-10 renal; 104% in the assay with ACHN renal. The growth in the assay on CAKI-1 renal was 99.6%; in the assay on A498 renal, 109%; with CCRF-CEM leukemia, 106%; in the assay with MOLT-4 leukemia it was 96.6%.
As for `Cn1c(-c2ccccc2)c(/C=C/C2=[N+](C)c3ccccc3C2(C)C)c2ccccc21`, the growth in the assay on SK-MEL-2 melanoma was 6.41% (active); in the assay with EKVX NSCLC it was 20%; in the assay on SN12C renal, 7.02% (active); in the assay on UO-31 renal, 74%; in the assay with TK-10 renal, 3.06% (active); in the assay with ACHN renal it was 18.2%. Besides, the growth in the assay with CAKI-1 renal was 35.6%; with A498 renal it was 3.03% (active); with CCRF-CEM leukemia, 8% (active); in the assay with MOLT-4 leukemia, -10.6% (active).
For the molecule `Fc1ccc(NCCS)cc1`, the growth in the assay with SK-MEL-2 melanoma was 102%; with EKVX NSCLC, 101%; in the assay on SN12C renal, 97.9%; in the assay with UO-31 renal, 84.7%; in the assay with TK-10 renal, 106%; in the assay with ACHN renal, 105%. The growth is 110% in the assay with CAKI-1 renal, 101% in the assay with A498 renal, 96.6% in the assay on CCRF-CEM leukemia and 95.3% with MOLT-4 leukemia.
As to `c1ccc2sc(SSN3CC4CCC(CC4)C3)nc2c1`, the growth in the assay on SK-MEL-2 melanoma was 124%; in the assay on EKVX NSCLC it was 106%; in the assay on SN12C renal it was 104%; with UO-31 renal, 55.1%; in the assay with TK-10 renal it was 121%; in the assay on ACHN renal, 98.3%. In addition, the growth in the assay on CAKI-1 renal was 104%; with A498 renal, 142%; in the assay with CCRF-CEM leukemia it was 111%; in the assay with MOLT-4 leukemia, 56.3%.
For `O=[N+]([O-])c1ccc(Oc2ccccc2Cl)c([N+](=O)[O-])c1`, the growth in the assay with SK-MEL-2 melanoma was 88.6%; in the assay on EKVX NSCLC, 104%; with SN12C renal it was 90.4%; with UO-31 renal, 81.9%; in the assay with TK-10 renal it was 98.7%; in the assay on ACHN renal it was 100%. The growth is 82.7% in the assay with CAKI-1 renal, 84.7% in the assay with A498 renal, 57.8% with CCRF-CEM leukemia and 22.7% with MOLT-4 leukemia.
`CN1CCC(CN2c3ccccc3Sc3ccccc32)C1` (stereo not given): the growth is 114% in the assay with SK-MEL-2 melanoma; 107% in the assay with EKVX NSCLC; 97.1% in the assay with SN12C renal; 60.2% with UO-31 renal; 92% in the assay on TK-10 renal; 86.1% in the assay with ACHN renal. The growth in the assay with CAKI-1 renal is 79.4%; in the assay on A498 renal it was 109%; in the assay with CCRF-CEM leukemia, 72.7%; in the assay with MOLT-4 leukemia, 79.1%.
As for `CCCOS(=O)(=O)c1ccccc1`, the growth was 114% in the assay with SK-MEL-2 melanoma; 110% in the assay with EKVX NSCLC; 103% in the assay on SN12C renal; 83.3% in the assay with UO-31 renal; 102% with TK-10 renal; 102% with ACHN renal. In addition, the growth is 91.8% in the assay on CAKI-1 renal, 100% with A498 renal, 6.52% (active) in the assay with CCRF-CEM leukemia and 107% with MOLT-4 leukemia.
